{"source": "ChEMBL document CHEMBL4888484", "about": "“Replenishing the malaria drug discovery pipeline: Screening and hit evaluation of the MMV Hit Generation Library 1 (HGL1) against asexual blood stage Plasmodium falciparum ,using a nano luciferase reporter read-out” (2022)", "note": "Out of some 4,800 compounds screened, about 420 (8.8%) showed an effect of 50% or more. The list comes from a sample in which strong results are over-represented; it also holds similar structures and randomly drawn compounds."}
{"system": "Plasmodium falciparum", "experiment": "Confirmatory screen in NF54 nanoGlo assay, in single point, at 2uM, 72h", "format": "functional, Erythrocyte", "conditions": "timepoint 72 hour", "units": {"% Inhibition": "%"}}
{"compound": "Cc1cnc(CNC(=O)Nc2nnc3ccccn23)s1", "% Inhibition": -13}
{"compound": "COc1ccc(S(=O)(=O)N2CCC(c3cc(N)on3)CC2)cc1Cl", "% Inhibition": 46}
{"compound": "CN1CCN([C@H]2CCN(c3ccnc4ccc(Cl)cc34)C[C@H]2CCCO)CC1", "% Inhibition": 26}
{"compound": "COc1ccc(-c2cc3ncc(C(=O)c4cc(Cl)ccc4O)cn3n2)cc1", "% Inhibition": 72}
{"compound": "CCOc1ccc(-[n+]2cc(-c3ccccc3)n3c2CCC3)cc1", "% Inhibition": 80}
{"compound": "O=C(Nn1cnc2ccccc2c1=O)c1cnccn1", "% Inhibition": 2}
{"compound": "COc1ccc(CNC(=O)c2ccc(Cl)c(-n3c(C)nc4cccnc43)c2)c(OC)c1", "% Inhibition": 2}
{"compound": "Cc1nn(C)cc1-c1nnc(-c2ccccc2)o1", "% Inhibition": -17}
{"compound": "O=C(NC1CCN(Cc2ccco2)CC1)c1ccco1", "% Inhibition": -9}
{"compound": "CCCOc1cccc2c(NC3CCN(CCOC)CC3)ccnc12", "% Inhibition": 22}
{"compound": "CCN(CC)c1ccc(C(=O)Nc2ccc3nc(N4CCCC4)cc(C)c3c2)cc1", "% Inhibition": 85}
{"compound": "O=C(Nc1[nH]c(=O)ncc1F)c1coc(-c2ccccc2)n1", "% Inhibition": 80}
{"compound": "CCN(CC)S(=O)(=O)c1ccc2c(c1)CCCN2C(=O)c1ccc2ccccc2c1", "% Inhibition": 1}
{"compound": "Cc1nsc(N[C@@H]2C=C[C@H](CO)C2)n1", "% Inhibition": -3}
{"compound": "CN1CCN(c2nc(-c3cccc(C(F)(F)F)c3)nc3c2cnn3Cc2ccccc2)CC1", "% Inhibition": -4}
{"compound": "O=C1C2C3C=CC(C3=C(c3ccccc3)c3ccccc3)C2C(=O)N1CCO", "note": "(stereo not drawn)", "% Inhibition": -5}
{"compound": "Cc1cccc(CNC(=O)NC2CCOC2c2ccc(Cl)cc2)n1", "note": "(stereo not drawn)", "% Inhibition": -15}
{"compound": "Cc1nn(C)c(NC(=O)c2ccc(C(C)(C)C)cc2)c1C1=CCCCC1", "% Inhibition": 15}
{"compound": "N[C@H]1COc2ccc(Br)cc2C1=O", "% Inhibition": -3}
{"compound": "O=C(Nc1cccc(C(F)(F)F)c1)C(Oc1ccccc1)Oc1ccccc1", "% Inhibition": -20}
{"compound": "Cc1ccc(COc2cccc(CNC3CC3)c2)cc1", "% Inhibition": -7}
{"compound": "Cn1c(CCNC(=O)CCc2cccnc2)nc2cc(Cl)ccc21", "% Inhibition": -3}
{"compound": "Cn1c2ccc(Br)cc2c2cc(NS(=O)(=O)c3ccccc3)ccc21", "% Inhibition": 4}
{"compound": "CCc1ccc(C2=Nc3cccnc3N(CC(=O)Nc3c(C)cc(C)cc3C)C(=O)C2)cc1", "% Inhibition": -4}
{"compound": "COc1ccc(CN2CC[C@@H]3C(=O)NCCCCCCN(Cc4ccncc4)[C@@H]3C2)cc1Cn1ccnc1", "% Inhibition": 47}
{"compound": "CNC(=O)Cc1c(Cl)cccc1Cl", "% Inhibition": 1}
{"compound": "CC(C(=O)N1N=CCC1(O)C(F)(F)F)n1nc(C(F)(F)F)cc1C1CC1", "note": "(stereo not drawn)", "% Inhibition": -1}
{"compound": "COc1cc(C(=O)Nc2[nH]c(=O)ncc2F)ccc1Cl", "% Inhibition": 81}
{"compound": "CCN1C(=O)[C@@]2(CC(=O)Nc3c2c(C)nn3-c2ncnc3nc[nH]c23)c2cc(C)ccc21", "% Inhibition": 2}
{"compound": "Cc1nc2ccccc2n1C(=O)c1sc2ccccc2c1Cl", "% Inhibition": -1}
{"compound": "O=C(O)c1csc(-c2csc(CCN3C(=O)c4ccccc4C3=O)n2)n1", "% Inhibition": 3}
{"compound": "CCc1cc(=O)[nH]c(-n2nc(C3CC3)cc2NC(=O)C2CCCCC2)n1", "% Inhibition": 88}
{"compound": "COc1ccc(NC(=O)Cn2c(C(F)(F)F)nc3cc4c(cc32)OCCCO4)cc1", "% Inhibition": 4}
{"compound": "O=C1N[C@H]2C[C@@H](C(=O)NC[C@H]3O[C@H](CCOc4cc(-c5ccccc5)ccc41)CC[C@@H]3O)N(Cc1ccc(Cl)c(F)c1)C2", "% Inhibition": -1}
{"compound": "COc1ccccc1N1CCN(C(=O)c2nnn(-c3ccccc3Cl)c2-c2cccnc2)CC1", "% Inhibition": -2}
{"compound": "COc1ccc(Nc2nnc(-c3ccc(NC(=O)C(=O)NCCCn4ccnc4)cc3)s2)cc1", "% Inhibition": 56}
{"compound": "O=C(NCc1cc(F)cc(F)c1)c1csc(C(=O)NC2CC2)n1", "% Inhibition": -6}
{"compound": "CC1CCC(C)(NC(=O)Nc2ccn(C(C)C)n2)CC1", "note": "(stereo not drawn)", "% Inhibition": -11}
{"compound": "CNS(=O)(=O)CC(=O)Nc1cc(Br)c(F)cc1F", "% Inhibition": -12}
{"compound": "CC(=O)c1cccc(NC(=O)Cc2c(C)nc3nc(C4CCCCC4)nn3c2C)c1", "% Inhibition": 5}
{"compound": "COc1ccc(Cl)cc1NC(=O)Cc1c(C)nc2nc(-c3ccccc3C)nn2c1C", "% Inhibition": -2}
{"compound": "COc1ccc(N2CCN(C(=O)c3ccc(F)cc3)[C@@H](C)C2=O)cc1", "% Inhibition": 5}
{"compound": "O=C(CCC1CCCC1)N1CCC(N2CCCCCC2)CC1", "% Inhibition": 6}
{"compound": "Cc1oc2ncn(CCN3CCCC3)c(=O)c2c1C(=O)Nc1ccc(C#N)cc1", "% Inhibition": 34}
{"compound": "COc1cccc(S(=O)(=O)N2CCCN(Cc3ccncc3)[C@H](c3ccccc3)CC(=O)NCC2)c1", "% Inhibition": 92}
{"compound": "Cc1oc(C(=O)N2CC3(CCCC3)c3ccccc32)cc1S(=O)(=O)N(C)C", "% Inhibition": 4}
{"compound": "O=S(=O)(Cc1cc(Cl)cc(Cl)c1)NCCCCn1ccnc1", "% Inhibition": -6}
{"compound": "Cc1nc(-c2ccc(NCc3cc4ccccc4o3)nc2)[nH]c(=O)c1C", "% Inhibition": -10}
{"compound": "Cc1c(C(=O)c2ccc(Cl)c(Cl)c2)sc2nc3cc(F)c(F)cc3n12", "% Inhibition": -11}
{"compound": "O=c1[nH]c2cc3c(cc2c(=O)n1CCc1nc(-c2ccccc2Br)no1)OCO3", "% Inhibition": -4}
{"compound": "O=C(NCC1CCCCC1O)c1cnn2ccncc12", "note": "(stereo not drawn)", "% Inhibition": -12}
{"compound": "CC[C@](C)(NCCc1c[nH]c2ccccc12)c1nnnn1CCOC", "% Inhibition": -2}
{"compound": "O=C(NCc1ccco1)[C@H]1CCCN(c2nc3ccccc3n(Cc3ccccc3)c2=O)C1", "% Inhibition": 4}
{"compound": "O=C(NCc1ccccc1F)C1CCN(c2cncnc2N2CCCC2)CC1", "% Inhibition": 33}
{"compound": "COc1ccc(-c2cc(C(=O)N[C@H]3CCN(c4ccc(=O)[nH]n4)C3)c(C)n2C)cc1", "% Inhibition": 69}
{"compound": "CC(C)OC(=O)N(CCOC(=O)Nc1cccc(Cl)c1)CCOC(=O)Nc1cccc(Cl)c1", "% Inhibition": -15}
{"compound": "O=S(=O)(c1ccc(Br)cc1)N1CCOC12CCCCC2", "% Inhibition": -7}
{"compound": "N[C@H]1C[C@H](c2cc(NCCCc3cccnc3)nc(C3CC3)n2)C1", "% Inhibition": 75}
{"compound": "Cc1c(C(C)C)c(=O)n(-c2ccc(S(=O)(=O)N3CCN(c4nc5ccccc5nc4-c4ccccc4)CC3)cc2)n1C", "% Inhibition": -20}
{"compound": "COc1cc(OC)cc(C(=O)Nc2ccc3nc(N4CCC(C)CC4)cc(C)c3c2)c1", "% Inhibition": 47}
{"compound": "Brc1cncnc1NC1CC1", "% Inhibition": 2}
{"compound": "CN(C)C(=O)c1cc2c(s1)CC[C@H](C(=O)NCCN1CCOCC1)C2", "% Inhibition": 6}
{"compound": "O=C(N[C@@H](Cn1nccn1)c1ccccc1)c1cc(Br)ccc1Cl", "% Inhibition": 65}
{"compound": "Cc1ncsc1C(=O)N1CCC2(CCCCC2)C1", "% Inhibition": -14}
{"compound": "O=C1CCC(=O)N1c1cnn(Cc2ccccc2)c1", "% Inhibition": 1}
{"compound": "C[C@@H](C1CC1)N(C)S(=O)(=O)Cc1cc(Cl)cc(Cl)c1", "% Inhibition": -3}
{"compound": "O=c1[nH]c2ccccc2c(NCc2ccccc2)c1N1CCN(c2ccccc2)CC1", "% Inhibition": 5}
{"compound": "CC(C)(C(=O)Nc1nccs1)c1cccnc1", "% Inhibition": -2}
{"compound": "Cc1ccccc1S(=O)(=O)c1cc2cc(Br)cc(Br)c2nc1N", "% Inhibition": 0}
{"compound": "O=C(Nc1[nH]c(=O)ncc1F)c1cccc2ccccc12", "% Inhibition": 84}
{"compound": "Cc1nn(-c2nc3ccccc3[nH]2)c(O)c1CCC(C)C", "% Inhibition": 68}
{"compound": "COc1nn(C)cc1C(=O)N1CCC[C@H](Oc2cccnn2)C1", "% Inhibition": 1}
{"compound": "O=C(CCc1ccccc1)N[C@@H](c1ccccc1)c1ccc2c3c(cccc13)CC2", "% Inhibition": -12}
{"compound": "Cn1cc(-c2ccc(Cl)cc2)c2ncn(CC(=O)Nc3cccc(Cl)c3)c(=O)c21", "% Inhibition": -5}
{"compound": "COc1ncccc1C(=O)NC[C@H](C)S(N)(=O)=O", "% Inhibition": 4}
{"compound": "COc1ccc(NC(=O)[C@@H]2COCC(=O)N2Cc2ccc(C)cc2)cc1", "% Inhibition": 1}
{"compound": "C[C@@H](CC(=O)Nc1cncnc1-n1cccn1)c1ccccc1", "% Inhibition": -3}
{"compound": "COc1cccc(CNCCCN2CCOCC2)c1OCc1ccc(Cl)cc1Cl", "% Inhibition": -1}
{"compound": "CS(=O)(=O)N(CCCC(=O)NCc1ccc2c(c1)OCO2)c1ccc(F)cc1", "% Inhibition": -2}
{"compound": "O=C(CCn1c(=O)[nH]c2ccsc2c1=O)NCc1ccccc1", "% Inhibition": 37}
{"compound": "O=C(NCCc1cc(F)cc(F)c1)C1CC2CCC1C2", "note": "(stereo not drawn)", "% Inhibition": 0}
{"compound": "COc1ccc(OCC(=O)Nc2ccc(N3CCn4c(nc5ccccc54)C3)cc2Cl)cc1", "% Inhibition": -8}
{"compound": "Cc1c(NC(=O)c2n[nH]cc2Cl)c(=O)n(-c2ccccc2)n1C", "% Inhibition": -13}
{"compound": "O=C1CC(C(=O)N2CCCCC2c2nc(-c3ccccc3)c[nH]2)CN1", "note": "(stereo not drawn)", "% Inhibition": 3}
{"compound": "O=C(Nc1cccc(Oc2c(F)c(F)c(-c3c(F)c(F)c(Oc4cccc(NC(=O)c5ccccc5)c4)c(F)c3F)c(F)c2F)c1)c1ccccc1", "% Inhibition": 5}
{"compound": "CC(=O)Nc1ncc(Br)cc1C", "% Inhibition": 3}
{"compound": "CCn1cc(Cl)c(C(=O)N2CCN(C(=O)c3ccco3)CC2)n1", "% Inhibition": -11}
{"compound": "CC(C)N(C)CCOC(=O)c1ccccc1Cl", "% Inhibition": -1}
{"compound": "CC1(C)CC(=O)C2(Cc3ccccc3N3CCN(Cc4ccccc4)C[C@H]32)C(=O)C1", "% Inhibition": 8}
{"compound": "CCC(=O)Nc1nc2ccc(NS(=O)(=O)Cc3ccccc3)cc2s1", "% Inhibition": -5}
{"compound": "O=c1cc2c(nn1Cc1cccc(Cl)c1)-c1ccccc1CC2", "% Inhibition": -6}
{"compound": "CCS(=O)(=O)N1CCN(c2c(C)n(-c3ccccc3)c(=O)n(C)c2=O)CC1", "% Inhibition": 2}
{"compound": "CC[n+]1c(C)n(C2CCCCC2)c2ccc(C(=O)OC)cc21", "% Inhibition": 0}
{"compound": "COc1cccc(Cn2nccc2NC(=O)C2CCOCC2)c1OC", "% Inhibition": -3}
{"compound": "Cc1cccc(NS(=O)(=O)c2cc(C(=O)NCc3ccc4c(c3)OCO4)ccc2Cl)c1C", "% Inhibition": 5}
{"compound": "CCOc1ccc(NC(=O)Cn2cnc3c(-c4cccc(OC)c4)cn(C)c3c2=O)cc1", "% Inhibition": -1}
{"compound": "CCn1cc2c(n1)c(=O)n(Cc1ccc(C)cc1)c(=O)n2CC(=O)Nc1ccc(C)cc1C", "% Inhibition": -10}
{"compound": "CC(=O)N(CC[C@]1(Cc2ccccc2Cl)CCOC(C)(C)C1)Cc1ccc(F)cc1", "% Inhibition": 0}
{"compound": "Cc1cc(-n2nnc3ccccc32)nc(C)n1", "% Inhibition": 4}
{"compound": "O=C(NCCCN1CCOCC1)c1ccc(-c2cnc(NC3CCCCC3)nc2)cc1", "% Inhibition": -8}
{"compound": "COC[C@H](NCCc1cc(F)cc2c1OCOC2)C1CC1", "% Inhibition": 63}
{"compound": "COc1ccc([C@H](CNC(=O)c2ccccc2)N2CCC(c3ccccc3)=N2)cc1", "% Inhibition": -3}
{"compound": "Cc1ccc(NC(=O)c2c(C)nc3sc(C(=O)NCc4ccccc4)c(N)c3c2-c2cccs2)c(C)c1", "% Inhibition": 2}
